This note sets out measurements from PubChem BioAssay AID1851 (National Center for Advancing Translational Sciences (NCATS), 2009).

About 5,700 (36%) of roughly 16,000 compounds were called active. Another 24% or so got no clear call; they are omitted. Some of the results follow. Values without a mark were called inactive. The call rests on the fitted dose curve; in most records, active means well fitted curve in the direction sought with a large enough effect; inconclusive means small, poorly fitted or top-dose-only effect, or effect the other way; inactive means no such curve, though single readings can be large or run the other way.
On the % scale 0 is the no-effect control and ±100 the full control effect.

Chain of Cytochrome P450 1A2 (Homo sapiens) (P05177 whole entry, looked up): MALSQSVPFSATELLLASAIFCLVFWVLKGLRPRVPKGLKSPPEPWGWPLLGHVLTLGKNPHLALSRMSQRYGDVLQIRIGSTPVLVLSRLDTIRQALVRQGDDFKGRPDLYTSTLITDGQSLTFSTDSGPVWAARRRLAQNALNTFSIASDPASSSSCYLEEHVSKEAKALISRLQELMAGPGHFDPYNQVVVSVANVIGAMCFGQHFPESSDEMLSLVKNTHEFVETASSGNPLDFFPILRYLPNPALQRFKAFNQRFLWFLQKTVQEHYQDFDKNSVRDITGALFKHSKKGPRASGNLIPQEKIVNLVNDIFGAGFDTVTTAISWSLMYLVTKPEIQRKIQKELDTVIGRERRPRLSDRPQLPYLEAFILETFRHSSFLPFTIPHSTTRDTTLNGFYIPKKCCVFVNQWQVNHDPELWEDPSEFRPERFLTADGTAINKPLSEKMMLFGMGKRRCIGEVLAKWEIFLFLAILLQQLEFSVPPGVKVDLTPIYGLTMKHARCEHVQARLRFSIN

This experiment concerns the target Cytochrome P450 1A2 (Homo sapiens) (UniProt P05177). Kind of experiment: Cytochrome panel assay with activity outcomes. The note with it: recombinant CYP, pro-luciferin dealkylation, luminescence, p450-cyp1a2; series mostly up to 57.1 µM; activity, negative = inhibition: at the top concentration.
As for `CO[C@@H]1COC(=O)[C@@H](CCSC)NC(=O)C/C=C\[C@@H](C)COC(=O)[C@H](C)NC(=O)C/C=C\[C@H]1C`, the “activity, negative = inhibition” value is -5.08% [at 11.4 µM].
For `CN1CCN(c2nc(-c3ccccc3)cc(C(F)(F)F)n2)CC1`, the AC50 (usually the concentration giving half of the maximal activity seen) is 1.12 µM (active).
Take `CNc1ccnc(-c2ccccc2C)n1`: the AC50 is 5.01 µM (active).
Still for that read-out and setting: to `COc1ccc(-c2nc3cnc(Nc4cccc(OC)c4)nc3n(CCC#N)c2=O)cc1` belongs 6.31 µM (active).
Take `COc1ccc(C(NC(=O)c2ccc(-c3ccccc3)cc2)c2ccccc2)cc1` (centres undefined): the “activity, negative = inhibition” value is -2.05%.
With `CO[C@H]1COC(=O)CCC[C@H](C)[C@H](OC)COC(=O)C/C=C\[C@@H]1C`, the activity, negative = inhibition was -3.93% [at 11.4 µM].
For the molecule `Nc1[nH]n2c(=O)c3c(nc2c1N=Nc1ccccc1)CCCC3`, the AC50 is 5.62 µM (active).
As to `CCOc1ccc(N2C(=O)CN=C2Nc2ccccc2Cl)cc1`, the “activity, negative = inhibition” value is -17.1%.
As for `CCOC(=O)c1cnc(N(C)C)nc1SC(=N)N`, the “activity, negative = inhibition” value was -22.6% [at 2.29 µM].
Consider `CCn1c2ccccc2c2cc(/C=N/n3cn[nH]c3=S)ccc21`, for which the AC50 is 2.82 µM (active).
The same measure, in the same setting: to `Cc1noc(C)c1-c1ccc2ncnc(N(C)Cc3ccco3)c2c1` belongs 2.51 µM (active).
In the case of `CC(C)Oc1cccc(C(=O)NC(=S)N2CCN(c3ccc(C(F)(F)F)cc3[N+](=O)[O-])CC2)c1`, the “activity, negative = inhibition” value was -28%.
As for `CC1(C)OC(=O)NC1=O`, the “activity, negative = inhibition” value is -5.07% [at 25.6 µM].
As for `CC(=O)/C(=N\N=C(N)N)c1ccccc1`, the activity, negative = inhibition was -17.2% [at 2.29 µM].
For `CC(C(=O)Nc1ccccc1Sc1ccccc1)N(c1ccccc1)S(C)(=O)=O` (centres undefined), the “activity, negative = inhibition” value is -5.72%.
Same read-out and setting: then `COC(=O)C/C=C1\c2ccccc2[C@H](OC)[C@H]1C`, with -6.47% [at 11.4 µM].
Regarding `O=C(CN1C(=O)c2ccccc2C1=O)NC1(C(=O)O)CCCC1`, the “activity, negative = inhibition” value was -2.12% [at 2.29 µM].
Regarding `c1ccc(-c2ccc(N3CCCC4(CCNCC4)C3)cc2)cc1`, the AC50 is 10 µM (active).
Take `CC(=O)c1ccc(S(=O)(=O)NC(=O)NC2CCCCC2)cc1`: the “activity, negative = inhibition” value was -6.56% [at 25.6 µM].
For the molecule `C=CCNC(=O)c1ccc2nc(-c3ccccc3)c(-c3ccccc3)nc2c1`, the concentration at half-maximal activity (AC50) is 15.8 µM (active).
`COc1cccc(/C=N/Nc2nc(N3CCCC3)nc(N3CCCC3)n2)c1O`: the AC50 is 2.51 µM (active).
Consider `Cc1cccc(CNc2ncnc3ccc(-c4c(C)noc4C)cc23)c1`, for which the AC50 is 5.01 µM (active).
Take `NC(=O)Cn1c(=O)n(Cc2ccco2)c(=O)c2c3c(sc21)CCCCC3`: the concentration at half-maximal activity (AC50) was 4.47 µM (active).
The same measure, in the same setting: to `O=C(NC1CCCCC1)c1sc(=S)n2c1[nH]c(=O)c1ccccc12` belongs 3.16 µM (active).
Same read-out and setting: to `CNc1ccc(Br)cc(C(=O)/C=C/c2ccc3c(c2)OCO3)c1=O` belongs 3.16 µM (active).
Consider `CN(C)c1ccc(-c2cncnc2NCc2cccs2)cc1`, for which the half-maximal activity concentration (AC50) is 0.398 µM (active).
Consider `O=c1c(-c2ccccc2)nc2cncnc2n1-c1ccccc1`, for which the AC50 is 5.01 µM (active).
For `c1ccc2c(-c3c[nH]c4ccccc34)c3ccccc3nc2c1`, the AC50 is 3.16 µM (active).
`CC1=CC(=O)CC(C)(C)[C@]1(O)/C=C\C(C)=C\C(=O)O`: the activity, negative = inhibition was -7.1% [at 11.4 µM].
The same measure, in the same setting: then `Cc1ccccc1CNc1ncnc2c1ncn2[C@@H]1O[C@@H](CO)[C@H](O)[C@@H]1O`, with -18.9%.
On to `CCOC(=O)CSC1=NC(=O)/C(=C\c2ccc(Cl)cc2)S1`, for which the AC50 is 3.55 µM (active).
`CC(C)(C)c1nnc(NC(=O)c2cc(-c3ccccc3)nc3ccccc23)s1`: the “activity, negative = inhibition” value is -27.9%.
Take `CCOC(=O)C1=C(N)Oc2ccc(Br)cc2[C@@H]1[C@@H](C#N)C(=O)OCC`: the concentration at half-maximal activity (AC50) is 0.251 µM (active).
Regarding `O=C(CCC(=O)c1cccs1)OCC(=O)N1CCN(C(=O)c2ccco2)CC1`, the “activity, negative = inhibition” value was -25.3%.
`Cc1ccc(C)c(-c2cc(C(=O)Nc3nccs3)c3ccccc3n2)c1`: the AC50 was 0.891 µM (active).
As to `N#CCCn1c(=O)c(-c2ccc(Cl)cc2)nc2cnc(Oc3cccc(Cl)c3)nc21`, the “activity, negative = inhibition” value was -14.7%.
Turning to `CCN(CC)S(=O)(=O)c1cccc(C(=O)N[C@H](C(=O)OCC(=O)NC(=O)NC)C(C)C)c1`, the “activity, negative = inhibition” value was 0.134%.
On to `Nc1c2ccccc2nc2c(O)cccc12`, for which the half-maximal activity concentration (AC50) is 6.31 µM (active).
`COc1ccccc1-c1cncnc1NCc1cccnc1`: the half-maximal activity concentration (AC50) was 6.31 µM (active).
With `Cc1cc(-c2cc(C)c(O)c(C(C)(C)C)c2)cc(C(C)(C)C)c1O`, the AC50 is 0.631 µM (active).
For `C/C(=N\NC(=O)c1cccc(F)c1)c1ccc(Br)s1`, the AC50 was 0.631 µM (active).
On to `COC(=O)c1cc(C#N)c(NCc2ccc(Cl)cc2Cl)nc1C`, for which the “activity, negative = inhibition” value is 6.7%.
Consider `C=CC[C@@H]1C=C[C@@H](O/N=C\[C@@H](OC)[C@H](C)/C=C\CC(=O)OC)[C@@H](CO)O1`, for which the “activity, negative = inhibition” value was -0.319% [at 11.4 µM].
As for `COc1ccc2c(Cl)c(-c3nnco3)sc2c1`, the AC50 is 0.794 µM (active).
Consider `Cc1cc2ccccc2n1CCNC(=O)C1CCCC1`, for which the half-maximal activity concentration (AC50) is 1 µM (active).
In the case of `CCOCc1cnc(C)nc1NCC(=O)c1c(C)[nH]c2ccccc12`, the “activity, negative = inhibition” value was 9.26%.
With `Nc1cc(C(=O)O)[nH]c(=O)n1`, the activity, negative = inhibition was -6.95% [at 11.4 µM].
In the case of `O=C(CN1C(=O)c2cccc3cccc(c23)C1=O)N1CCCCCC1`, the half-maximal activity concentration (AC50) was 14.1 µM (active).
As to `Cc1cc(SCC(=O)c2cccs2)nc2c(C)cccc12`, the AC50 was 0.891 µM (active).
As for `O=C(O)[C@@H]1[C@@H](C(=O)Nc2ccccc2)[C@@H]2C=C[C@@H]1O2`, the activity, negative = inhibition is -18.1% [at 2.29 µM].
`FC(F)(F)c1ccccc1-n1ccnc1`: the AC50 was 0.251 µM (active).
Consider `O=C1[C@@H]2[C@H]3[C@H](O)[C@H](O)C/C(=N/OCc4ccccc4)[C@@H]3CC[C@H]2C(=O)N1c1ccc(F)cc1F`, for which the activity, negative = inhibition was 4.37% [at 11.4 µM].
As for `CC(C)CC(=O)N1CCC(O)(CS(=O)(=O)Cc2ccc(Cl)cc2)CC1`, the “activity, negative = inhibition” value is 11%.
Same read-out and setting: then `C/C(CCN1CCCCc2nc(C)c(C)cc21)=N\O[C@@H](C)CN1CCCc2nc(C)c(C)cc21`, with -40.3% [at 11.4 µM].
Turning to `O=C(Nc1cc(Sc2ccccn2)cc([N+](=O)[O-])c1)c1ccc(Cl)cc1`, the AC50 is 2.51 µM (active).
With `CC(C)(C)C(=O)NC(c1ccc(Cl)cc1)[C@]1(C)C[C@H]1C1CCCCC1` (some centres undefined), the “activity, negative = inhibition” value is -8.49%.
Same read-out and setting: to `NC(Cc1ccccc1)=NCC(=O)O` belongs -5.52% [at 11.4 µM].
`COC(=O)C1=C(C)C(c2ccc(OC)cc2)NC(=S)N1` (centres undefined): the “activity, negative = inhibition” value is -18.5%.
In the case of `Cc1cccc(NC(=O)c2ccc([N+](=O)[O-])o2)n1`, the AC50 is 5.01 µM (active).
Regarding `COc1cccc(OCC(=O)NN=C2c3ccccc3-c3ccccc32)c1`, the concentration at half-maximal activity (AC50) is 0.501 µM (active).
For the molecule `COc1ccccc1CNc1ncncc1-c1ccc(C(=O)N(C)C)cc1`, the AC50 was 12.6 µM (active).
As for `c1ncc(-c2ccc3c(c2)OCO3)c(NCCc2cnc[nH]2)n1`, the AC50 is 0.398 µM (active).
As for `O=S(Cc1ccccc1)CC(O)(c1ccccc1)c1ccccc1` (centres undefined), the “activity, negative = inhibition” value is -15.5%.
With `Cc1noc(C)c1C(=O)N1CCC2(CC1)CCN(c1ccncc1)CC2`, the “activity, negative = inhibition” value is -11%.
For the molecule `CCOC(=O)n1c(=O)n(Cc2ccccc2Cl)c2ccccc21`, the AC50 was 4.47 µM (active).
As to `O=C(Nc1ccc(OC(F)(F)F)cc1)c1n[nH]c(Cn2cncn2)n1`, the AC50 was 0.158 µM (active).
`CCn1c(=O)cc(SCC(=O)Nc2cc(OC)c(OC)c(OC)c2)c2ccccc21`: the “activity, negative = inhibition” value is -28.7%.
Take `COc1ccc2[nH]cc(CCNc3ncnc4ccc(-c5cccnc5)cc34)c2c1`: the AC50 was 0.0794 µM (active).
As to `Cc1nc2c(C)cccn2c1/C(O)=C1\C(=O)C(=O)N(CCN2CCOCC2)C1c1cccs1` (centres undefined), the “activity, negative = inhibition” value was -19.4%.
For `C[C@@H]1/C=C\CC(=O)OC[C@H](C)C(=O)N[C@@H](C)C(=O)OC1`, the “activity, negative = inhibition” value was -0.299% [at 11.4 µM].
Same read-out and setting: then `Nc1ccn([C@@H]2CC[C@H](CO)O2)c(=O)n1`, with -8.58% [at 25.6 µM].
Consider `FC(F)(F)c1ccccc1-c1ccc2ncnc(N3CCOCC3)c2c1`, for which the half-maximal activity concentration (AC50) is 0.251 µM (active).
As for `Cc1cc(C)c(NC(=O)NC(=O)c2ccc(F)cc2)c(C)n1`, the “activity, negative = inhibition” value was -8.66%.
On the same count and under the same terms, to `Cc1ccc(C(C(=O)NC2CCCCC2)N(CC2CCCO2)C(=O)CNC(=O)c2cccs2)cc1` (centres undefined) belongs -13%.
With `CCC(C)(C)N=C(NC#N)Nc1cccnc1`, the AC50 is 12.6 µM (active).
Turning to `O=C(NCC(=O)N(c1ccccc1)C(C(=O)NC1CCCC1)c1cccnc1)c1cccs1` (centres undefined), the “activity, negative = inhibition” value is -1.5%.
For `CS[C@]12C(=O)C[C@]3(C)[C@@H](CC[C@@]3(O)C(=O)CO)[C@@H]1CCC1=CC(=O)CC[C@]12C`, the activity, negative = inhibition is -24.3% [at 2.29 µM].
Same read-out and setting: then `CC(C)CCn1nnnc1C(c1ccc(F)cc1)N1CCN(C(=O)c2ccco2)CC1` (centres undefined), with -26.7%.
As for `C/C=C\C(=O)N(CC)c1ccccc1C`, the “activity, negative = inhibition” value is -3.65% [at 25.6 µM].
Turning to `FC(F)(F)c1cnc(N2CCC(=NOCc3ccc(Cl)cc3)CC2)c(Cl)c1`, the “activity, negative = inhibition” value is -7.97%.
For `COCCCNC(=O)c1c(N)n(/N=C/c2ccccn2)c2nc3ccccc3nc12`, the concentration at half-maximal activity (AC50) is 2 µM (active).
Regarding `Cc1cnc(CNc2ncnc3ccc(-c4ccoc4)cc23)cn1`, the AC50 is 12.6 µM (active).
The same measure, in the same setting: then `CCOC(=O)C1=C(C)N=C2c3ccccc3C(=O)C2C1c1ccc(C)cc1` (centres undefined), with 3.16 µM (active).
As for `COc1ccc(NC(=O)c2cc3n(n2)C(C(F)(F)F)CC(c2ccc4c(c2)OCO4)N3)cc1OC` (centres undefined), the “activity, negative = inhibition” value is -4.17%.
Same read-out and setting: then `N[C@@H](C(=O)O)c1ccc(O)c(C(=O)O)c1`, with -18.9%.
Take `CO/N=C\[C@@H](OC)[C@H](C)/C=C\CC(=O)OC`: the activity, negative = inhibition is -3.46% [at 11.4 µM].
On to `COC(=O)[C@H](C)NC(=O)[C@@H](C)CO`, for which the activity, negative = inhibition was -7.75% [at 11.4 µM].
In the case of `CN(C)c1ccc(-c2cc(NCc3cccnc3)ncn2)cc1`, the half-maximal activity concentration (AC50) is 0.398 µM (active).
For the molecule `COc1ccc(Cc2ccccc2C(=O)O)c2ccccc12`, the activity, negative = inhibition is 2.81% [at 2.29 µM].
